Reference: publication PMC12864922, “TDP-43 directly inhibits mRNA accumulation in neurites through modulation of mRNA stability”
Whole data set: some 9,900 sequences, median “r (bound/input frequency ratio)” near 0.7, cut for the highest 2% near 6.5. The entries come from a sample that favours the highest values as a whole.

B1: ENSMUSG00000031028.17|Tub|206:210 (ssRNA)
RNA: GGGAGUUCUACAGUCCGACGAUCGCUUCGAUAUCCGCAUGCUACUCUGUCCAGCUUUGACAGCAAGCUGGCCUGCGAGUAGAGGCCCCCCACUGCCUUUAGGUGGCCCAGUCCGGAGUGGAGCUUGCCUGCCUGCCAAGACAGCCCUGCCUACCCUCUGUUCAUAGGCCCUCUAUGGGCUUUCUGGCCUUACCAACCAGAGACUGGCUGCUCUGCCUCUGCUGCUGAAGCAGGGGGGACAGCAAAUGGCAUACACAGGAGAAGAAUAUUUCUGUGCCCCAAGGUCAACACACAUGCCCAGUCCCUCUUGCGGUCGCACUAGUGUGGAAUUCUCGGGUGUCAAGG
B2: ENSMUSG00000031028.285|Tub (ssRNA)
RNA: GGGAGUUCUACAGUCCGACGAUCGCUUCGAUAUCCGCAUGCUAUGCAGGUAAGGAGGCUGGAUUGAUGUAAAUGGAAGUAGUACUUUAAGAAAGCUCUAGAUUUCCCAGGUUGGACACUCGACGAAAGGCACACCUGCUGCAGCAGGUUCUGACACACCUGAGCCAUACAUUGCCAUCAGAGAACCCUCAGCGAGGUAGCCUUUGUUUACAGUCUAGUUUCUAGAGGGCAGUAGGACUUCCAUGCUGGGGCUGGCCUAUCUCCUGAUGAAAGAUUACAGUGCCAUCUCCUUCCCAUAGUUCUGCUCUUGCGGUCGCACUAGUGUGGAAUUCUCGGGUGUCAAGG
B3: ENSMUSG00000061578.738|Ksr2 (ssRNA)
RNA: GGGAGUUCUACAGUCCGACGAUCGCUUCGAUAUCCGCAUGCUAUUGUCUAAGGCUGUGGGUUUUAAAUACCUGCUGCAGGCCUCCCAUCUCUGGCUCUUUGUUUCCACUCUGGCCCAAGUUUGAGUCUCCAUAUGGGCCCUUCCUGUCCUCAUGCCCUGCCUGUCUUCAUUCCACCCAUCCACCCUCCUAAGGAUUGGUCUUGUUCCGAGAGUGAUCCUGGUAACGCCAAGCCUCCCUCUGCCCCUGUGUUGGCUUCUGUGACGGACUACCACACACCAAGAGGUUUUUCACAGUGAAGAUGUCUCUUGCGGUCGCACUAGUGUGGAAUUCUCGGGUGUCAAGG
B4: ENSMUSG00000061578.1348|Ksr2 (ssRNA)
RNA: GGGAGUUCUACAGUCCGACGAUCGCUUCGAUAUCCGCAUGCUACUCUUCCUCCUGUCCCACAGCCCCCAGGUCAGAGCCAAGCGCAUCAUCUGCAGCACACAUGUCUGUCUCCACAGGCAAGCAACCUUGCCAAGGCAGGCCAGACAGGACAGCCCAGCUUCCCACUCCAGACAUGUUGUUCUUACAUCUCUGACCCAGUGAUCUUUCUAGGGGUCUGUCACAUGUCCCAACAGGUGGACAGCUCUCCAAGUCACCAACCUGAGGAAAAUAUCCCUCCUUGUAAAAAGGCUUUCUCUUUGUAACUCUUGCGGUCGCACUAGUGUGGAAUUCUCGGGUGUCAAGG
B5: ENSMUSG00000029028.239|Lrrc47 (ssRNA)
RNA: GGGAGUUCUACAGUCCGACGAUCGCUUCGAUAUCCGCAUGCUAGUGCGAGAGCCGUUAGCUGUCAGAACUAGUGAAGCUCCAGGCUCCUCGUGGCAGACCCUGGACAACGCUGGUAGCUGUUCUCCAUGAGACACGGCUGCUCACAGGUCCCUUUGAGUGGCUGUGGCAAGUACUCACCUACUAAGUGUUUAGGGUGGAGCUAUCCUGUGCUCACCCUGUCUCCCCCCAGUUCCUGCUGUUCCCUCCAGCCCAGCCCAGCCCAGGUGUGAGAUUCAUUGAGAUUUUUGAAACUGUUUUUACAGCUCUUGCGGUCGCACUAGUGUGGAAUUCUCGGGUGUCAAGG
B6: ENSMUSG00000029028.154|Lrrc47 (ssRNA)
RNA: GGGAGUUCUACAGUCCGACGAUCGCUUCGAUAUCCGCAUGCUAGCUUGUUUCCAGGCACCGUGCUGCCGCCAUGCUCCCAGGGCAGCAUCUGCCUUCCACGGCUGUGCUUGGAACUGUAGUGCUGGUCGUUGUUGGCACAUCUGCGCCUUGGCCAAGGAAGUUAUCUAUGUCCGUGUAGUCCUUUGUAGUCAGACAGAUGCUUCGUGGACUGUGCCUCACACAUGGCCCUGCAGGCUCCAUGUCAGCGUGUCCCACUAUUCAUGUCCCAUCUCUGUGCAUCCUGACUGCGCACAUCCCAUCUCCUCUUGCGGUCGCACUAGUGUGGAAUUCUCGGGUGUCAAGG
B7: ENSMUSG00000061578.113|Ksr2|98:102;184:189;252:256 (ssRNA)
RNA: GGGAGUUCUACAGUCCGACGAUCGCUUCGAUAUCCGCAUGCUACUCCCAUUUUGUAAGAACACUGUUCUAACUCACCUCAUGCCCACGCUACCCUGGGCAACUGGAGAACACCAUAGCGUUUCAGCUGAUGUGACAUUUGCACACACCUUUACCAGUUCACCAUCAUUCAUGGCUUCCCCCAAAGUCCCGAGUCCUGAGAACCGGGGCUGUGGCAAGAGAGUUCUGCACACAUCUCUCUGUGGGGCUAGCAAUGCCGGGGUUAAGUUCUCCCUCGGUGAUGGAGACGGUCCUGGCAUACCAUGCUCUUGCGGUCGCACUAGUGUGGAAUUCUCGGGUGUCAAGG
B8: ENSMUSG00000034801.54|Sos2 (ssRNA)
RNA: GGGAGUUCUACAGUCCGACGAUCGCUUCGAUAUCCGCAUGCUAUCAAUGACCUUGGCCAUAUGUAGUCAUUGACACUGGAAUAGUAUUUGUAAAGGUUUUUAAUUUAUUCAAAAAGACAUAGUAUUUUAGUACUUUUUACAGAAAUGCUACUGAUUAAAUAAGCUCUUAAGAAUUAGUAAACUUGUUGGAUGGCAGUGGCCCACAGCUGUAAUCCCAGCACCCUGGUUGCAGGGGCAGGUGGGCUUCAGGGUUUGAGAGCAGCCUGGUCUACAGAGCAAGUCCCAGGACAGCCAGGGCUACACCUCUUGCGGUCGCACUAGUGUGGAAUUCUCGGGUGUCAAGG
B9: ENSMUSG00000090935.235|Synj2bp (ssRNA)
RNA: GGGAGUUCUACAGUCCGACGAUCGCUUCGAUAUCCGCAUGCUAGGGGACUAGGGGAUCAUAUUCCCUCAUAUAUAAUCAAGACUCAUAUUGAAAAAUGAGUUCUGGAUUGUAAAGAGAACUUACUUUUUCCACUUGCCUGUAAGUCUUUGUCCACAAGUUAAAAACAUACACAGUGCUAAGGAAUGAUCAUAACUGAAACAUUUCAAGAACUAUUAGCAGAGCAUGUAUAUUGAGGAUGGGGAAGUUAGCUUUAAAAGAGAAUGCUCAGUCAGUGACAUUAGGAAAAUAAUGACUGAAGCAAUCUCUUGCGGUCGCACUAGUGUGGAAUUCUCGGGUGUCAAGG

biological target: TDP-43 (Homo sapiens, UniProt Q13148 1-414); experiment: RNA Bind-n-Seq with designed 260-mer pool; 25 mM Tris-HCl, 150 mM KCl, 3 mM MgCl2, BSA (printed 500 mg/mL), 20 units/mL SUPERase IN; pH not stated; 500 nM RNA pool, 1 h, 4 C; TDP-43 5, 50, 500 nM; high values mean tight binding; details: protein: recombinant; tags: SBP (GST cleaved off with PreScission; pGEX-GST-SBP)
In short: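 Duplicate measurements used two independent batches of recombinant SBP-tagged TDP-43, which was captured on streptavidin beads at 5, 50 or 500 nM. The beads were incubated with 500 nM of an in vitro-transcribed 260-nt 3′ UTR oligo pool for 1 h at 4 °C in 25 mM Tris-HCl, 150 mM KCl, 3 mM MgCl2, BSA and SUPERase IN. After washing, biotin elution, reverse transcription, PCR amplification and sequencing, binding was expressed as R: each oligo's normalized read abundance in the bound sample over its abundance in input.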

Chain of TDP-43 (Q13148 whole entry): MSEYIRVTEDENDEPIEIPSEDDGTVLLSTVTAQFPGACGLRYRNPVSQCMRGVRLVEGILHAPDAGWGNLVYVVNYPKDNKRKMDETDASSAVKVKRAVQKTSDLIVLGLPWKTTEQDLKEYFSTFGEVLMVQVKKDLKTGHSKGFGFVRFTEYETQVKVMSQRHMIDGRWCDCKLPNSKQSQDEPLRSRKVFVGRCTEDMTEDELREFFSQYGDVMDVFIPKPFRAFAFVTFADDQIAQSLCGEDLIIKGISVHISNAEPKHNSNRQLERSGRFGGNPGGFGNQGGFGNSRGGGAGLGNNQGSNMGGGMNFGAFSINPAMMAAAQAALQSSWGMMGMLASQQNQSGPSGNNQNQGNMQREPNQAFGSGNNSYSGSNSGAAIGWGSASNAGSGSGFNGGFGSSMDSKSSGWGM

| Binder | binding signal |
| --- | --- |
| B1 | 0.458 R (bound/input frequency ratio) |
| B2 | 0.881 R (bound/input frequency ratio) |
| B3 | 1.57 R (bound/input frequency ratio) |
| B4 | 0.533 R (bound/input frequency ratio) |
| B5 | 0.716 R (bound/input frequency ratio) |
| B6 | 1.62 R (bound/input frequency ratio) |
| B7 | 0.484 R (bound/input frequency ratio) |
| B8 | 0.356 R (bound/input frequency ratio) |
| B9 | 0.157 R (bound/input frequency ratio) |
